We go through 32 compounds from PubChem BioAssay (Tox21).

Records with an inconclusive call do not appear. Entries that show only a call come without a potency. Activity calls are given as the source filed them. The call rests on the fitted dose curve.

Sequence of 5-hydroxytryptamine receptor 2A (Homo sapiens) (P28223 whole entry, looked up): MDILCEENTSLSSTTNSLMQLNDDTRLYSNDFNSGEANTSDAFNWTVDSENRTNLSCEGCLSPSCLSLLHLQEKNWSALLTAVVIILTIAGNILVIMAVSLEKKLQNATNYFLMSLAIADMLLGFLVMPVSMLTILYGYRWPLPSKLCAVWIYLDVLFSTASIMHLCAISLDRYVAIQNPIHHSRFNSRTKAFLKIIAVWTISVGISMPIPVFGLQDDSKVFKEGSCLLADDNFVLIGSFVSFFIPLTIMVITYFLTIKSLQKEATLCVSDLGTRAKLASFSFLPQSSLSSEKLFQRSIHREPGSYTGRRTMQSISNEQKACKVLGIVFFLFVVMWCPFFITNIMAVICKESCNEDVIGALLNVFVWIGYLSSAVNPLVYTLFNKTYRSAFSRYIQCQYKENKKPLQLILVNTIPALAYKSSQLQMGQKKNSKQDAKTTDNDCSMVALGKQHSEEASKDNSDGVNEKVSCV

The first assay concerns the target 5-hydroxytryptamine receptor 2A (Homo sapiens) (UniProt P28223). The assay can be described thus: 5-hydroxytryptamine receptor 2A (HTR2A) small molecule antagonists, cell-based qHTS assay (AID 1963586). Further: nearly all actives have a fitted effect of over 45% in size. Particulars: HTR2A-CHO cells, DOI-induced calcium flux, fluorescence; series mostly up to 61.5 µM. The gist of the method:
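Antagonist-mode intracellular calcium assay: DOI (4 nM) added after 5 min compound pre-incubation at room temperature to dye-loaded HTR2A-CHO cells. Fluorescence followed for 3 min, sampled every second.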
(In qHTS, concentration-response curves come from the screen itself.)
As for `CC(=O)c1ccc(Cl)c(Cl)c1Cl`, the Potency result is “inactive”.

On to `O=C(O)CCC(=O)c1ccc(-c2ccccc2)cc1`, for which the Potency result is “inactive”.

Take `CCCCCCCCOC(C)=O`: the Potency result is “inactive”.

Turning to `O=C(Nc1ccc2c(O)c(N=Nc3ccc(N=Nc4ccc(S(=O)(=O)O)cc4)cc3)c(S(=O)(=O)O)cc2c1)c1ccccc1`, the Potency result was “inactive”.

In the case of `CC(C)(C)C(=O)/C=C/c1ccc(Cl)cc1`, the Potency result was “inactive”.

For `OCC(O)[C@@H](O)[C@H](O)[C@H](O)CO[C@H]1O[C@H](CO)[C@@H](O)[C@H](O)[C@H]1O` (stereo partly drawn), the Potency entry is “inactive”.

On to `C[C@@H](CN1CC(=O)NC(=O)C1)N1CC(=O)NC(=O)C1`, for which the Potency entry is “inactive”.

With `Cc1ccsc1C(=CCCN1CCC[C@@H](C(=O)O)C1)c1sccc1C`, the Potency entry was “inactive”.

Take `CCCCCCCCCCC(=O)O`: the Potency entry is “inactive”.

As for `CCOCCOCCOC(C)=O`, the Potency entry is “inactive”.

In the case of `CO[Si](C)(OC)c1ccccc1`, the Potency result is “inactive”.

As to `COC(=O)c1ccccc1Cl`, the Potency entry was “inactive”.

Take `CCCCCCCCCC#N`: the Potency entry was “inactive”.

In the case of `CCOC(=O)CCCCCCCCC(=O)OCC`, the Potency result is “inactive”.

Consider `COc1cccc(O)c1`, for which the Potency result was “inactive”.

`CC1OCCC1=O` (stereo not drawn): the Potency entry is “inactive”.

As to `CC(C)=CCC/C(C)=C/CC/C(C)=C/CO`, the Potency result was “inactive”.

Consider `COCCOCC(OC)OC`, for which the Potency result is “inactive”.

`ClC(Cl)(Br)Br`: the Potency result was “inactive”.

`N[C@H]1CN(c2c(F)cc3c(=O)c(C(=O)O)cn(C4C[C@H]4F)c3c2Cl)CC12CC2` (stereo partly drawn): the Potency entry was “inactive”.

Take `CCC(=O)c1cccc(Cl)c1`: the Potency result was “inactive”.

Regarding `O=C1CCCc2c(O)cccc21`, the Potency entry is “inactive”.

`OC[C@@H](O)C(O)[C@@H](O)CO` (stereo partly drawn): the Potency result is “inactive”.

As to `Cc1ccco1`, the Potency entry was “inactive”.

Turning to `CN(C)c1ccc(C(c2ccccc2)c2ccc(N(C)C)cc2)cc1`, the Potency entry is “inactive”.

As to `CCCCOC(=O)C(C)Oc1ccc(Oc2ccc(C(F)(F)F)cn2)cc1` (stereo not drawn), the Potency result is “inactive”.

The next assay has the same target. The assay can be described thus: 5-hydroxytryptamine receptor 2A (HTR2A) small molecule agonists, cell-based qHTS assay (AID 1963587). Further: nearly all actives have a fitted effect of over 30% in size. The settings on record: HTR2A-CHO cells, calcium flux fluorescence, agonist mode; series mostly up to 76.8 µM. The gist of the method: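 CHO cells stably expressing human HTR2A, plated 18 h, loaded with calcium dye 1 h at 37 C. Agonist mode: compounds added and intracellular calcium fluorescence recorded kinetically for 2 min at 1 sec intervals.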
Take `CC(=O)c1ccc(Cl)c(Cl)c1Cl`: the Potency entry was “inactive”.

As for `O=C(O)CCC(=O)c1ccc(-c2ccccc2)cc1`, the Potency result was “inactive”.

Consider `CCCCCCCCOC(C)=O`, for which the Potency result was “inactive”.

As for `CC(C)(C)C(=O)/C=C/c1ccc(Cl)cc1`, the Potency result was “inactive”.

As to `OCC(O)[C@@H](O)[C@H](O)[C@H](O)CO[C@H]1O[C@H](CO)[C@@H](O)[C@H](O)[C@H]1O` (stereo partly drawn), the Potency entry was “inactive”.

For `Cc1ccsc1C(=CCCN1CCC[C@@H](C(=O)O)C1)c1sccc1C`, the Potency entry was “inactive”.

As for `CCCCCCCCCCC(=O)O`, the Potency result was “inactive”.

As for `CCCc1nc2c(C)cc(-c3nc4ccccc4n3C)cc2n1Cc1ccc(-c2ccccc2C(=O)O)cc1`, the Potency entry was “inactive”.

Consider `CO[Si](C)(OC)c1ccccc1`, for which the Potency result is “inactive”.

Consider `COC(=O)c1ccccc1Cl`, for which the Potency result was “inactive”.

Turning to `CCCCCCCCCC#N`, the Potency result was “inactive”.

Take `CCOC(=O)CCCCCCCCC(=O)OCC`: the Potency result is “inactive”.

On to `COc1cccc(O)c1`, for which the Potency result is “inactive”.

Take `[O-][n+]1cccc(CO)c1`: the Potency entry was “inactive”.

As for `CC1OCCC1=O` (stereo not drawn), the Potency entry is “inactive”.

As to `CC(C)=CCC/C(C)=C/CC/C(C)=C/CO`, the Potency result is “inactive”.

With `O=[N+]([O-])c1cc(Cl)c(Cl)c(Cl)c1Cl`, the Potency result was “inactive”.

`COCCOCC(OC)OC`: the Potency result is “inactive”.

As for `ClC(Cl)(Br)Br`, the Potency result is “inactive”.

For `N[C@H]1CN(c2c(F)cc3c(=O)c(C(=O)O)cn(C4C[C@H]4F)c3c2Cl)CC12CC2` (stereo partly drawn), the Potency entry is “inactive”.

As to `CCC(=O)c1cccc(Cl)c1`, the Potency result was “inactive”.

Take `CN(C)CCOC1=Cc2ccccc2Sc2ccc(Cl)cc21`: the Potency entry is “inactive”.

For `COc1cc2nc(Cl)nc(N)c2cc1OC`, the Potency entry was “inactive”.

For the compound `O=C1CCCc2c(O)cccc21`, the Potency entry was “inactive”.

As to `C=CC(=O)O`, the Potency result is “inactive”.

On to `OC[C@@H](O)C(O)[C@@H](O)CO` (stereo partly drawn), for which the Potency result was “inactive”.

For the compound `Cc1ccco1`, the Potency entry is “inactive”.

As to `CN(C)c1ccc(C(c2ccccc2)c2ccc(N(C)C)cc2)cc1`, the Potency result was “inactive”.

In the case of `CCCCOC(=O)C(C)Oc1ccc(Oc2ccc(C(F)(F)F)cn2)cc1` (stereo not drawn), the Potency result was “inactive”.

A further assay deals with Muscarinic acetylcholine receptor M1 (Homo sapiens) (UniProt P11229). The assay can be described thus: Cholinergic receptor muscarinic 1 (CHRM1) small molecule antagonists, cell-based qHTS assay (AID 1963588). Further: nearly all actives have a fitted effect of over 40% in size. Further: potency means the concentration at half of the fitted maximal effect. Particulars: CHRM1-CHO antagonist mode, calcium flux fluorescence; series mostly up to 61.5 µM. The gist of the method: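 CHRM1-CHO calcium-flux assay, antagonist mode. Cells were seeded 18 h, dye-loaded 1 h at 37 C and given compound for 5 min at RT, then acetylcholine was added at 50nM. FDSS fluorescence was read 3 min; 15 concentrations, three runs.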
Sequence of Muscarinic acetylcholine receptor M1 (Homo sapiens) (P11229 whole entry, looked up): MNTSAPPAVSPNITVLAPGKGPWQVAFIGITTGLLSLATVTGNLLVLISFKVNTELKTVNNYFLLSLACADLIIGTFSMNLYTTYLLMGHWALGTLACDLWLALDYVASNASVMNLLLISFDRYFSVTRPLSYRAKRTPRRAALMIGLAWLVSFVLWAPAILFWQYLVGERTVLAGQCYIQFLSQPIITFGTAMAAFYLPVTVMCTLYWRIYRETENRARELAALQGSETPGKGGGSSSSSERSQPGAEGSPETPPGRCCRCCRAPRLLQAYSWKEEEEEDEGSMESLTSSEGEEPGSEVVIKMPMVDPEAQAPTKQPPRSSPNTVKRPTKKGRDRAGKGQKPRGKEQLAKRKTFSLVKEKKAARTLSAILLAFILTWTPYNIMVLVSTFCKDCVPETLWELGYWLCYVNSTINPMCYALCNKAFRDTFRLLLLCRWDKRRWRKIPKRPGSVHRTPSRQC
Take `CC(=O)c1ccc(Cl)c(Cl)c1Cl`: the Potency result was “inactive”.

`O=C(O)CCC(=O)c1ccc(-c2ccccc2)cc1`: the Potency result is “inactive”.

Regarding `CCCCCCCCOC(C)=O`, the Potency entry is “inactive”.

In the case of `O=C(Nc1ccc2c(O)c(N=Nc3ccc(N=Nc4ccc(S(=O)(=O)O)cc4)cc3)c(S(=O)(=O)O)cc2c1)c1ccccc1`, the Potency entry is “inactive”.

Regarding `CC(C)(C)C(=O)/C=C/c1ccc(Cl)cc1`, the Potency result is “inactive”.

`OCC(O)[C@@H](O)[C@H](O)[C@H](O)CO[C@H]1O[C@H](CO)[C@@H](O)[C@H](O)[C@H]1O` (stereo partly drawn): the Potency result is “inactive”.

Consider `C[C@@H](CN1CC(=O)NC(=O)C1)N1CC(=O)NC(=O)C1`, for which the Potency entry was “inactive”.

Regarding `Cc1ccsc1C(=CCCN1CCC[C@@H](C(=O)O)C1)c1sccc1C`, the Potency result was “inactive”.

Turning to `CCCCCCCCCCC(=O)O`, the Potency result was “inactive”.

Take `CCCc1nc2c(C)cc(-c3nc4ccccc4n3C)cc2n1Cc1ccc(-c2ccccc2C(=O)O)cc1`: the Potency result was “inactive”.

`CCOCCOCCOC(C)=O`: the Potency result is “inactive”.

As for `CO[Si](C)(OC)c1ccccc1`, the Potency result was “inactive”.

With `COC(=O)c1ccccc1Cl`, the Potency entry was “inactive”.

Turning to `CCCCCCCCCC#N`, the Potency entry is “inactive”.

For `CCOC(=O)CCCCCCCCC(=O)OCC`, the Potency result is “inactive”.

As to `[O-][n+]1cccc(CO)c1`, the Potency result was “inactive”.

As for `CC1OCCC1=O` (stereo not drawn), the Potency result was “inactive”.

With `CC(C)=CCC/C(C)=C/CC/C(C)=C/CO`, the Potency result is “inactive”.

Turning to `O=[N+]([O-])c1cc(Cl)c(Cl)c(Cl)c1Cl`, the Potency entry was “inactive”.

Consider `COCCOCC(OC)OC`, for which the Potency entry is “inactive”.

On to `ClC(Cl)(Br)Br`, for which the Potency entry was “inactive”.

For the compound `N[C@H]1CN(c2c(F)cc3c(=O)c(C(=O)O)cn(C4C[C@H]4F)c3c2Cl)CC12CC2` (stereo partly drawn), the Potency entry was “inactive”.

With `CCC(=O)c1cccc(Cl)c1`, the Potency result is “inactive”.

Regarding `CN(C)CCOC1=Cc2ccccc2Sc2ccc(Cl)cc21`, the Potency entry was “inactive”.

Regarding `COc1cc2nc(Cl)nc(N)c2cc1OC`, the Potency result is “inactive”.

For the compound `O=C1CCCc2c(O)cccc21`, the Potency is 163 nM (active).

With `C=CC(=O)O`, the Potency result was “inactive”.

Regarding `OC[C@@H](O)C(O)[C@@H](O)CO` (stereo partly drawn), the Potency result was “inactive”.
